Results reported in PubChem BioAssay.
Active and inactive are the calls of the source.

How the values were obtained:
[1] = small molecules captured by biotinylated probe aFSTL3 – biochemical, small-molecule microarray, fluorescence 635/667, stem cell growth factor project, primary screen (AID 1064); conditions: higher = more signal;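 also: measures binding of the biotinylated anti-FSTL3 antibody to printed compounds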
[2] = binders from COS7 lysate, DM2A8 probe, primary screen, torsin A project, cell lysate, small-molecule microarray, fluorescence 635/667 (AID 1065); conditions: higher = more signal, COS7 lysate expressing mutant human TOR1A
[3] = small molecules captured by biotinylated probe aFGF2 – biochemical, small-molecule microarray, fluorescence 635/667, stem cell growth factor project, primary screen (AID 1067); conditions: higher = more signal;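 also: measures binding of biotinylated aFGF2 protein to printed compounds on slides; z-score merges feature fluorescence and signal-to-noise across triplicate slides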
[4] = small molecules captured by biotinylated probe aFGF10 – biochemical, small-molecule microarray, fluorescence 635/667, stem cell growth factor project, primary screen (AID 1071); conditions: higher = more signal;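 also: score merges 667 nm spot intensity and signal to noise from triplicate slides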
[5] = target: Neurogenic locus notch homolog protein 2 (Homo sapiens) (UniProt Q04721); experiment: small molecules binding Notch2 protein – biochemical, small-molecule microarray, 635 nm fluorescence, stem cell growth factors, primary screen (AID 1073); conditions: higher = more signal
Chain of Neurogenic locus notch homolog protein 2 (Homo sapiens) (Q04721 whole entry, looked up, canonical isoform): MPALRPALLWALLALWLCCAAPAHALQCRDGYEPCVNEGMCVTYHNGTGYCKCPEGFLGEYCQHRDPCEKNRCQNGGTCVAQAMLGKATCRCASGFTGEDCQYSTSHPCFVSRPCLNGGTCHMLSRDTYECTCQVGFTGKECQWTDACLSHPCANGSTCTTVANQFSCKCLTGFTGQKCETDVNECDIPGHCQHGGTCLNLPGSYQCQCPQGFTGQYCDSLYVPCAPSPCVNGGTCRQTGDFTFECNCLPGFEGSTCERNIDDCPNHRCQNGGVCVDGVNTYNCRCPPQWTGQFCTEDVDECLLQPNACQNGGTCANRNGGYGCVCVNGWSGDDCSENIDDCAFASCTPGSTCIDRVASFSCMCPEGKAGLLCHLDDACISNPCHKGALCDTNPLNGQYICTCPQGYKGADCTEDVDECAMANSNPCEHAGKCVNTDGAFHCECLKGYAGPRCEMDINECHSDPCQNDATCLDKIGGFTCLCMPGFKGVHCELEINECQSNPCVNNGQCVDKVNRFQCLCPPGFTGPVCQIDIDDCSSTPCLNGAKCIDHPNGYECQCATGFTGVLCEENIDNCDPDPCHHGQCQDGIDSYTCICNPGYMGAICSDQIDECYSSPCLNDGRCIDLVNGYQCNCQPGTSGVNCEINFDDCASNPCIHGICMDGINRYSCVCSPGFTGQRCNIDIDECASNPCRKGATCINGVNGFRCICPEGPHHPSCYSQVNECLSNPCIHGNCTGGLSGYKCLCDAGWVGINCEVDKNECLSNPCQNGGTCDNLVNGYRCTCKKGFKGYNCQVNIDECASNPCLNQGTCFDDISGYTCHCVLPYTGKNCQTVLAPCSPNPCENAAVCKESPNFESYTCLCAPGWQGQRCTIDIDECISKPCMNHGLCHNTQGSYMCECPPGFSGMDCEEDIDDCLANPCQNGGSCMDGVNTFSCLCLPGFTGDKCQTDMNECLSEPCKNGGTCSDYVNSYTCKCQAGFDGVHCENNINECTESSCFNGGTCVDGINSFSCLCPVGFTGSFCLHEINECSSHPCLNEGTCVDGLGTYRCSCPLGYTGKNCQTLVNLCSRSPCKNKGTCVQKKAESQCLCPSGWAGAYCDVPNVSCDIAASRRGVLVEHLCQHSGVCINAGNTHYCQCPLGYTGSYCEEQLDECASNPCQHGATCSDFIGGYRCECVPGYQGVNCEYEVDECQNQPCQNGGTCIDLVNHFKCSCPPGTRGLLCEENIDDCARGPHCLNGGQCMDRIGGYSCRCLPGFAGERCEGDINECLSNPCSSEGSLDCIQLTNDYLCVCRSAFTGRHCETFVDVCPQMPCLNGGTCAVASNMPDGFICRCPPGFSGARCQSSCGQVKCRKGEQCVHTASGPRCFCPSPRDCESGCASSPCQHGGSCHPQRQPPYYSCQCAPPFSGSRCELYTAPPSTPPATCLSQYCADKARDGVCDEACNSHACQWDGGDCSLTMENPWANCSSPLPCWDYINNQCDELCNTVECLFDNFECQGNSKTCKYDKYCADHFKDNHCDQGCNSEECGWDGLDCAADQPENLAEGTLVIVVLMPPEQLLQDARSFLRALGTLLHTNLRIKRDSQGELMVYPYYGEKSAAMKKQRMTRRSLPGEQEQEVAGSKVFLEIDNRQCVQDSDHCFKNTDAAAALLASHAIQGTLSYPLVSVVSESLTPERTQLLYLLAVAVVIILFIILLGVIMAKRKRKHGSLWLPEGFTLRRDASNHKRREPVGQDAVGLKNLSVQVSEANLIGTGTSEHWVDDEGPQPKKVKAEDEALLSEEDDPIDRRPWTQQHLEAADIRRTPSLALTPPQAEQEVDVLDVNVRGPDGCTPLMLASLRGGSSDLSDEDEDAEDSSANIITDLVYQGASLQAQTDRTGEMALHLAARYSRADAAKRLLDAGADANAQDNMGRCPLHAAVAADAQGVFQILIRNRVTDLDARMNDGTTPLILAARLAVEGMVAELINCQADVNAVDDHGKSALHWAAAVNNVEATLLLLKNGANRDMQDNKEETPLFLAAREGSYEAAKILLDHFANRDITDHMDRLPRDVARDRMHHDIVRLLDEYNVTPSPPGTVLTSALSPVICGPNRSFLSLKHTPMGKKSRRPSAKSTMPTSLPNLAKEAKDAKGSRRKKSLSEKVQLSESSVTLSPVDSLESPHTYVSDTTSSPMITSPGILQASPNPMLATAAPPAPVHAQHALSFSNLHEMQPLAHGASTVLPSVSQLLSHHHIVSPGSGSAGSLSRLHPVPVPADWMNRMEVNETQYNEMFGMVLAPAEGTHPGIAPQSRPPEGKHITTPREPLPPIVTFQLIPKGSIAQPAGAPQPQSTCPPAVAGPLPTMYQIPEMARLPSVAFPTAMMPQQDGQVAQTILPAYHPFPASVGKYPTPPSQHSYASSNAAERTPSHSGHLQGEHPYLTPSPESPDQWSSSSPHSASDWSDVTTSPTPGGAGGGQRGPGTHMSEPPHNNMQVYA

[6] = target: Pro-neuregulin-1, membrane-bound isoform (Homo sapiens) (UniProt Q02297); experiment: small molecules binding neuregulin-1 protein – biochemical, small-molecule microarray, fluorescence 635/667, psychiatric disease protein project, primary screen (AID 1075); conditions: NRG1 binding, 635 nm fluorescence, higher = more signal;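 also: score combines 667 nm spot fluorescence with signal to noise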
Chain of Pro-neuregulin-1, membrane-bound isoform (Homo sapiens) (Q02297 whole entry, looked up, the tested form may be a part, canonical isoform): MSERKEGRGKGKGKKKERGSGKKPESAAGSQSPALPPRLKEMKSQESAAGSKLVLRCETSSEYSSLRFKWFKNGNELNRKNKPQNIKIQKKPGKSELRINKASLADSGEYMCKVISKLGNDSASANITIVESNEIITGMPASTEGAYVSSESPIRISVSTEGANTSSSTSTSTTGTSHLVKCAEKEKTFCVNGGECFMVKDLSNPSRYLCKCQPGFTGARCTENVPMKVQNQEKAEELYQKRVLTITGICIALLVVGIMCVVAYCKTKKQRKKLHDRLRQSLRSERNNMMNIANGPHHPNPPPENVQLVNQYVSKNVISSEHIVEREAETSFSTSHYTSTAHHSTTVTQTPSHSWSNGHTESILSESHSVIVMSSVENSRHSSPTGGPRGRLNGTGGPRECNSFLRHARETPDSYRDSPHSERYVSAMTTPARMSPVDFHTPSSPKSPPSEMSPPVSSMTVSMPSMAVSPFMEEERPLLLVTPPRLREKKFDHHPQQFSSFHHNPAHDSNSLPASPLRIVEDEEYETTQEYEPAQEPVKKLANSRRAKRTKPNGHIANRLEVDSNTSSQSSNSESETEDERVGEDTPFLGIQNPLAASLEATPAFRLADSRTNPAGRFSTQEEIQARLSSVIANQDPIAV

[7] = system: Neuregulin-1 EGF-like domain; experiment: small molecules binding NRG1 EGF domain – biochemical, small-molecule microarray, 635 nm fluorescence, primary screen (AID 1081); conditions: higher = more signal;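 also: binding of the protein to compounds printed on small-molecule microarray slides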
[8] = FRG1 expression reporter modulators in myotubes – cell-based, C2C12 myotubes, firefly/Renilla luciferase, luminescence, FRG1 inhibition for FSHD, primary screen (AID 1084); conditions: FRG1 promoter luciferase, higher = more signal, called active from +8 up or from −8 down
[9] = small molecules captured by biotinylated probe aFST – biochemical, small-molecule microarray, fluorescence 635/667, stem cell growth factor project, primary screen (AID 1086); conditions: higher = more signal;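 also: score merges 667 nm fluorescence with signal-to-noise of each printed compound spot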
[10] = binders of probe aHhip on microarray, primary screen, stem cell growth factor project, biochemical, small-molecule microarray, fluorescence 635/667 (AID 1087); conditions: higher = more signal;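 also: score merges spot fluorescence at 667nm with spot signal to noise ratio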

SMILES	composite z-score [1]	composite z-score [2]	composite z-score [3]	composite z-score [4]	composite z-score [5]	composite z-score [6]	composite z-score [7]	z-score [8]	composite z-score [9]	composite z-score [10]
CC(C)(C)OC(=O)COc1cccc(C(=O)CCN2CCOCC2)c1	1.39	0.262	-0.0741	-0.459	-0.742	0.359	0.187	1.57 (inactive)	0.482	-0.243
CC(C)C(CO)N1C(=O)[C@@H]2[C@H]3C(=O)OCC=C[C@H]3OC23C=CCN(c2ccc(Cl)cc2)C(=O)[C@@H]13 (stereo not given in full)	-0.0597	-0.61	-0.141	-0.385	-0.659	-0.7	0.436	-0.459 (inactive)	-0.243	-0.313
CCCCCCc1nc(Cc2cc(OC)c(OC)c(OC)c2)cc2c1[Si](C(C)C)(C(C)C)OC2	-0.288	-0.117	-0.0909	0.0277	-0.196	-0.184	-0.434	1.06 (inactive)	-0.0763	-0.0427
COC(=O)C(CC#Cc1ccc2c(c1)[C@]1(C(=O)N2)[C@H](c2ccc(O)cc2)N2[C@H](c3ccccc3)[C@H](c3ccccc3)OC(=O)[C@H]2[C@@H]1C(=O)NC[C@H](O)c1ccccc1)C(=O)OC	-0.14	0.249	-0.0592	1.06	0.791	-0.0744	1.4	0.798 (inactive)	0.257	0.0749
C#CCN([C@@H](Cc1ccccc1)C(=O)OC)[C@@H](/C=C/C1CC1)[C@H](O)Cc1ccccc1	1.2	0.0218	-0.114	-0.181	-0.875	-0.445	-0.351	-4.13 (inactive)	-0.283	-0.169
CCCC=C(CCC)[C@@H](NS(=O)(=O)c1ccc(C(F)(F)F)cc1)c1ccccc1	-0.0179	-0.0296	0.143	-0.0601	0.0998	-0.152	0.428	1.75 (inactive)	0.302	0.37
CC[C@@H]1C=C(C(=O)O)[C@H](c2ccc(C#N)cc2)N1S(=O)(=O)c1ccc(C)cc1	0.6	2.35	0.0865	1.09	0.905	1.25	1.3	0.281 (inactive)	0.145	-0.134
COCCOC(=O)N1C(=O)[C@@]2(c3cc(C#CC4=CCCCC4)ccc31)[C@H](C(=O)Nc1nc3ccccc3s1)[C@H]1C(=O)O[C@H](c3ccccc3)[C@H](c3ccccc3)N1[C@@H]2c1ccc(O)cc1	-0.528	1.39	0.0156	0.176	0.992	1.15	1.03	0.0402 (inactive)	1.13	0.103
C=CC[C@@H](OC(=O)Nc1ccc(OC)cc1)c1ccc(O)c(F)c1	0.93	0.141	-0.141	-0.97	-1.43	0.952	1.13	6.36 (inactive)	-0.535	-0.216
CC(C)C[C@@H]1NC(=O)[C@@H]2C[C@H](C(=O)NCCCCCCN)[C@H](c3cccc(OCCO)c3)N2C1=O	0.0713	-0.262	0.107	0.655	0.928	1.98	1.44	1.32 (inactive)	0.819	-0.121
C=C[C@@H](CO)N(Cc1ccc(OC)cc1)S(=O)(=O)c1ccc(Br)cc1	-0.142	0.368	-0.13	0.332	-0.185	0.0749	0.996	-4.18 (inactive)	-0.446	-0.134
CCCC=C(CCC)[C@@H](NC(=O)C(C)(C)C)c1ccc(C(=O)OC)cc1	0.488	-0.495	0.202	0.0431	1.45	0.992	0.883	-4.15 (inactive)	1.26	-0.115
CC(C)(C)OC(=O)CC[C@@]1(C(=O)NCC(O)CO)N=C(c2ccc(OCCCO)cc2)O[C@@H]1c1ccccc1CN=[N+]=[N-] (stereo not given in full)	0.316	1.86	-0.0249	0.426	1.49	1.01	1.48	3.3 (inactive)	0.544	-0.0994
O=C(c1ccccc1)N1C(=O)[C@]2(Cc3ccccc31)N=C(c1ccc(OCCCO)cc1)O[C@@H]2c1ccccc1	-0.203	-0.0033	-0.061	0.821	0.562	1.61	1.3	-1.76 (inactive)	0.313	0.252
COCCCNC(=O)[C@@]1(Sc2ccc(C)cc2)CC(=O)N(C2Cc3ccccc3C2)[C@@H]1c1ccc(CO)cc1	0.667	-1.94	-0.16	-0.459	-1.12	1.47	1.32	-1.11 (inactive)	-0.213	-0.164
O=C(NCCN1CCOCC1)[C@@H]1c2ccccc2C(=O)N(C2Cc3ccccc3C2)[C@H]1c1ccc(CO)cc1	0.704	0.0352	-0.163	-0.465	-0.168	0.855	1.25	-1.39 (inactive)	-0.768	-0.173
COc1ccc([Si](C)(C)[C@@H]2[C@@H](CC(=O)N3Cc4ccccc4C[C@H]3CO)O[C@]3(C(=O)N(Cc4ccc(N5C(=O)c6cccc7cccc5c67)cc4)c4ccccc43)[C@H]2C)cc1	-0.184	0.614	-0.0136	0.637	1.21	0.325	1.17	-1.88 (inactive)	0.0242	-0.361
C=C(COC)/C(=C/C[C@H](OC(=O)c1ccncc1)c1ccccc1OCCO)c1cc(C(=O)OC)ccc1OC	-0.457	0.562	-0.167	0.67	0.302	1.16	0.869	-0.872 (inactive)	0.431	-0.442
COc1ccc(CCNC(=O)[C@@]2(Cc3ccccc3I)c3ccccc3C(=O)N(C3CCCCC3)[C@H]2c2ccc(CO)cc2)cc1	-0.0515	-0.256	-0.079	-0.0337	0.281	0.56	0.897	-4.25 (inactive)	0.384	-0.0645
Cc1ccc(C(C)CC(O)C2C=CC3C(=O)N(c4ccccc4)C(=O)C3N2Nc2ccccc2)o1 (stereo not given)	-0.172	-0.314	-0.087	0.504	1.65	1.18	1.21	-0.0963 (inactive)	1.51	0.113
Cc1cc(C)c(C(O)C2C=CC3C(=O)N(c4ccccc4)C(=O)C3N2Nc2ccccc2F)c(C)c1 (stereo not given)	-0.0327	-0.437	-0.01	-0.0495	0.565	1.07	1.09	0.717 (inactive)	0.439	0.0854
C=CC[C@]1(C(=O)N2CCCCC2)N=C(c2ccc(OCCCO)cc2)O[C@H]1c1ccccc1CN=[N+]=[N-]	-0.25	0.516	0.238	0.546	1.42	1.17	1.24	-1.08 (inactive)	0.907	-0.0699
C=CCN1C(=O)[C@]2(CCS(=O)(=O)c3ccccc3)N=C(c3ccc(OCCCO)cc3)O[C@@H]2c2ccccc21	-0.104	0.264	0.0109	0.162	0.84	0.445	1.28	-1.9 (inactive)	0.454	-0.121
CCCC#C[Si](O[C@H](CC)c1cn([C@H](C)c2ccccc2)nn1)(C(C)C)C(C)C	-0.4	1.31	-0.0407	0.468	0.97	0.0607	0.181	0.337 (inactive)	0.593	-0.407
CO[C@H]1O[C@H](CO)[C@@H](OC(=O)CCc2ccccc2)[C@@H]2OC(=O)[C@@H](Cc3ccccc3)C/C=C/C[C@H](Cc3ccccc3)C(=O)O[C@@H]12	-0.0519	0.595	-0.0962	0.242	0.185	0.438	0.756	0.248 (inactive)	0.671	0.0854
Cc1ccc(S[C@]2(C(=O)NCCN3CCOCC3)CC(=O)N(Cc3ccccc3Cl)[C@@H]2c2ccc(CO)cc2I)cc1	0.75	1.78	0.0027	-0.142	-0.675	1.15	1.04	-2.03 (inactive)	-0.387	0.302
COc1ccc([Si](C)(C)[C@H]2[C@H](CC(=O)N3Cc4ccccc4C[C@H]3CO)O[C@@]3(C(=O)N(Cc4ccc(N5CCOC5=O)cc4)c4ccccc43)[C@@H]2C)cc1	-0.315	0.443	-0.0583	0.345	0.236	0.744	1.1	-4.08 (inactive)	0.315	-0.0296
